# Inconclusive results are not listed. A call without a number means that no potency is given here. Values without a mark were called inactive. The source made the active and inactive calls. Calls follow the shape of the dose curve; as a rule, active = well fitted curve in the direction sought with a large enough effect; inconclusive = small, poorly fitted or top-dose-only effect, or another doubt; inactive = no such curve, though single readings can be large; an effect the other way counts as inactive or inconclusive.
# Legend:
# [1] = target: Rap guanine nucleotide exchange factor 3 (Homo sapiens) (UniProt O95398); assay: Confirmatory qHTS for agonist of cAMP-regulated guanine nucleotide exchange factor 3 (EPAC1) (AID 1645881);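 also: EPAC1 catalysed release of BODIPY-GDP from Rap1B seen as fluorescence loss; nearly all actives have a fitted effect of over 75% in size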
# Chain of Rap guanine nucleotide exchange factor 3 (Homo sapiens) (O95398 whole entry, looked up): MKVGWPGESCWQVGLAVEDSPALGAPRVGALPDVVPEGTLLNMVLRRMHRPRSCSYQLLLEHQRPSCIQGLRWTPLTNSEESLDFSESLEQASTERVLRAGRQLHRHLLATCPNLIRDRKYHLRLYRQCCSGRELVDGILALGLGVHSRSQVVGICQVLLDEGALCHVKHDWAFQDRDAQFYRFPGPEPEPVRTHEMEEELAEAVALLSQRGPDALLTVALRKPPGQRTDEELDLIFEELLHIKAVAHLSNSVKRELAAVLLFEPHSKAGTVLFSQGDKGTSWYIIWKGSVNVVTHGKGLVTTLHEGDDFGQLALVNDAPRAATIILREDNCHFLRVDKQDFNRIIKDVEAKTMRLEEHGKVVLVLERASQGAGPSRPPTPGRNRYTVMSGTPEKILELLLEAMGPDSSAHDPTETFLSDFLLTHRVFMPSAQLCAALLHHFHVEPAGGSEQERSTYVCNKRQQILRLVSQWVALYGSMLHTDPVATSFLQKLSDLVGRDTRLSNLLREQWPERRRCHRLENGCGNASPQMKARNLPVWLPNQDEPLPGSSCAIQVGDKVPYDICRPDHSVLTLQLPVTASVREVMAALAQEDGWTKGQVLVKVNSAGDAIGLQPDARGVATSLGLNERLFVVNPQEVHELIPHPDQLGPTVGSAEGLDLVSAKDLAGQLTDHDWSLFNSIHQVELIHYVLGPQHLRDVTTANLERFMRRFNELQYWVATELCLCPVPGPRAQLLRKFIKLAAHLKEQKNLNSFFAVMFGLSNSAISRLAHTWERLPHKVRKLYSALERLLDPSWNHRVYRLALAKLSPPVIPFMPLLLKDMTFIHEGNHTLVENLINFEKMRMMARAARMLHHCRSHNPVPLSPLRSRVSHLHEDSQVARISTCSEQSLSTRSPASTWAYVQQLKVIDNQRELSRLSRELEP
# [2] = target: Rap guanine nucleotide exchange factor 4 (Homo sapiens) (UniProt Q8WZA2); assay: Confirmatory qHTS for agonist of cAMP-regulated guanine nucleotide exchange factor 4 (EPAC2) (AID 1645884);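 also: nucleotide exchange releases bodipy-GDP from Rap1 and this lowers its fluorescence; nearly all actives have a fitted effect of over 65% in size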
# Chain of Rap guanine nucleotide exchange factor 4 (Homo sapiens) (Q8WZA2 whole entry, looked up): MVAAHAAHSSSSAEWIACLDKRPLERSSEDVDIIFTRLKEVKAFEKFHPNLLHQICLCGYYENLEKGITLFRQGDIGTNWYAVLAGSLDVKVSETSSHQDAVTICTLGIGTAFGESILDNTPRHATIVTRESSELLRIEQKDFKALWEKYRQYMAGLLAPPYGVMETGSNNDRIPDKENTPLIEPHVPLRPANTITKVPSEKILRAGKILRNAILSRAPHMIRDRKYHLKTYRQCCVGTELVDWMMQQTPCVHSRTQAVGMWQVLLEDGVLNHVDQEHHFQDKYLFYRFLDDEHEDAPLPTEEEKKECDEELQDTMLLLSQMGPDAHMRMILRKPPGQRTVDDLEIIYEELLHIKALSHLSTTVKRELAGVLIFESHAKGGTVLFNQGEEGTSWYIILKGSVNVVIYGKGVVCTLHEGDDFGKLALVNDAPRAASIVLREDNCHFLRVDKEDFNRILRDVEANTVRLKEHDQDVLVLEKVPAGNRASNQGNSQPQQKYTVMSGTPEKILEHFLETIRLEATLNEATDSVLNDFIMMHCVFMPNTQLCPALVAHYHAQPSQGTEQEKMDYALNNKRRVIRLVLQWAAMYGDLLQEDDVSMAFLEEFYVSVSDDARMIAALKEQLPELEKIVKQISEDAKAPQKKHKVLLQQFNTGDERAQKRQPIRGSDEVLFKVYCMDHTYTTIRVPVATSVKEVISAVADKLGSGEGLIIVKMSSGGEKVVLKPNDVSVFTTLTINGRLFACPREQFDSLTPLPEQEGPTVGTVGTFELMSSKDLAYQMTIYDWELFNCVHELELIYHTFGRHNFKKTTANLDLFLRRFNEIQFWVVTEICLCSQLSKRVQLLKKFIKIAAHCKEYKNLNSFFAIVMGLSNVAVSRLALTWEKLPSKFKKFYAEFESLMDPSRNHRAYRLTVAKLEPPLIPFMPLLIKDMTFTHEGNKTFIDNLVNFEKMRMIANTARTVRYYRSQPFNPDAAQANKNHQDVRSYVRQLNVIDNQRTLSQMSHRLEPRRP
# [3] = target: Rap guanine nucleotide exchange factor 4 (Homo sapiens) (UniProt Q8WZA2); assay: Confirmatory qHTS for antagonist of cAMP-regulated guanine nucleotide exchange factor 4 (EPAC2) (AID 1645885); also: nearly all actives have a fitted effect of over 25% in size; also: potency is read from the fitted curve at half-maximal effect
# [4] = target: Rap guanine nucleotide exchange factor 3 (Homo sapiens) (UniProt O95398); assay: Counterscreen qHTS for antagonist of cAMP-regulated guanine nucleotide exchange factor 3 (EPAC1) (AID 1645888);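 also: fluorescence loss as bound BODIPY-GDP is released from Rap1B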
# Summary of the method: (§1)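 Rap1B–BODIPY-GDP (250 nM) with 50 uM GDP; compounds pin-transferred to 9.74 nM–152 uM final (activator) or from 7.32 nM upwards (inhibitor). Fluorescence Ex/Em 480/540 nm read at 5 and 30 min, then after adding cAMP or buffer, at room temperature.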
# [5] = target: Rap guanine nucleotide exchange factor 3 (Homo sapiens) (UniProt O95398); assay: Counterscreen qHTS for agonist of cAMP-regulated guanine nucleotide exchange factor 3 (EPAC1) (AID 1645889); also: nearly all actives have a fitted effect of over 40% in size; also: potency is read from the fitted curve at half-maximal effect
# Summary of the method: as §1
Structure (SMILES),Potency [1],Potency [2],Potency [3],Potency [4],Potency [5],activation [2],"activity change, negative = inhibition [4]",activation [5],outcome [3]
C[C@H]1CN([C@@H](C)CO)C(=O)c2cccc(NC(=O)C3CC3)c2O[C@H]1CN(C)S(=O)(=O)c1ccccc1,inactive,inactive,inactive,inactive,inactive,,,,
CCOc1cc(/C=C/c2cc(C(=O)O)c3ccccc3n2)ccc1OC,inactive,,inactive,,,"-3.6% [at 17.1 µM, percent relative to cAMP agonist control]",8.54% [at 30.8 µM],6.45% [at 30.8 µM],
Cc1nn(-c2ccccc2)c(Cl)c1/C=C1\SC(=S)N(CCCCCC(=O)O)C1=O,inactive,,inactive,,,"-0.0903% [at 17.1 µM, percent relative to cAMP agonist control]",-15.3% [at 30.8 µM],22.3% [at 30.8 µM],
COc1ccc(-c2csc(C(C)(O)c3ccccc3)n2)cc1 (stereo not given),inactive,,inactive,,,"5.7% [at 17.1 µM, percent relative to cAMP agonist control]",8.72% [at 30.8 µM],23.4% [at 30.8 µM],
COC(=O)c1nn(-c2ccccc2)c(Sc2ccc(OC)cc2)c1/C=N/O,inactive,,inactive,,,"-5.43% [at 17.1 µM, percent relative to cAMP agonist control]",-27.4% [at 30.8 µM],23% [at 30.8 µM],
COc1ccc(-c2cnnc(N/N=C/c3ccc(O)c(O)c3)n2)cc1,inactive,inactive,inactive,inactive,inactive,,,,
Cc1cccc(Cn2c(=O)oc3ccc(C)cc32)c1,inactive,,inactive,,,"1.77% [at 17.1 µM, percent relative to cAMP agonist control]",0.42% [at 30.8 µM],19.6% [at 30.8 µM],
Cn1c(N)c(C(=O)CSc2nnc(-c3c[nH]c4ccccc34)n2C2CC2)c(=O)[nH]c1=O,inactive,,inactive,,,"1.91% [at 17.1 µM, percent relative to cAMP agonist control]",2.97% [at 30.8 µM],17.7% [at 30.8 µM],
CCN(CC)c1ccc(/C=C2/C(=O)c3ccc(C(=O)O)cc3C2=O)cc1,inactive,,inactive,,,"4.11% [at 17.1 µM, percent relative to cAMP agonist control]",8.07% [at 30.8 µM],9.24% [at 30.8 µM],
O=C(O)c1cc(-c2ccc(/C=C3/SC(=S)N(Cc4ccccc4)C3=O)o2)ccc1Cl,inactive,,inactive,,,"-8.48% [at 17.1 µM, percent relative to cAMP agonist control]",-11.2% [at 30.8 µM],7.37% [at 30.8 µM],
Cn1c(=O)c(C(=O)NNC(=O)c2ccccc2Br)c(O)c2ccccc21,inactive,,inactive,,,"2.84% [at 17.1 µM, percent relative to cAMP agonist control]",-5.21% [at 30.8 µM],8.96% [at 30.8 µM],
COc1ccc(/C=C2/SC(=O)N(CCC(=O)Nc3ccc(S(=O)(=O)Nc4nccs4)cc3)C2=O)cc1,inactive,inactive,inactive,inactive,inactive,,,,
Cc1cc(-c2ccc(C(C)C)c(S(=O)(=O)N3CCC(C)CC3)c2)on1,inactive,,inactive,,,"8.04% [at 17.1 µM, percent relative to cAMP agonist control]",-17.5% [at 30.8 µM],0.648% [at 30.8 µM],
Oc1ccc(NCc2ccc(OCc3ccccc3Cl)cc2)cc1,inactive,inactive,inactive,inactive,56.2 µM (active),,,,
CC(C)(C)C(=O)Nc1cccc(C(=O)OCc2cc(=O)n3nc(C4CCCCC4)sc3n2)c1,inactive,inactive,,inactive,inactive,,,,inactive [at 12.7 µM]
NS(=O)(=O)c1ccc(Nc2nc(-c3cccc([N+](=O)[O-])c3)cs2)cc1,inactive,,inactive,,,"3.15% [at 17.1 µM, percent relative to cAMP agonist control]",-4.36% [at 30.8 µM],15.6% [at 30.8 µM],
COc1ccc(N=C2SC(C(=O)Nc3ccc(C(=O)O)cc3)CC(=O)N2Cc2cccs2)cc1 (stereo not given),inactive,,inactive,,,"-0.227% [at 17.1 µM, percent relative to cAMP agonist control]",-2.18% [at 30.8 µM],7.24% [at 30.8 µM],

Structure (SMILES),Potency [1],Potency [2],Potency [3],Potency [4],Potency [5],activation [2],"activity change, negative = inhibition [4]",activation [5],outcome [3]
CC(C)N1CCc2c(sc(NC(=O)c3ccc(S(=O)(=O)N4CCc5ccccc54)cc3)c2C(N)=O)C1,inactive,inactive,inactive,inactive,inactive,,,,
CC(C)(C)NC(=O)COC(=O)c1c2c(nc3ccccc13)CCC2,inactive,,inactive,,,"2.28% [at 17.1 µM, percent relative to cAMP agonist control]",-10.2% [at 30.8 µM],16.3% [at 30.8 µM],
Cc1cc2nc(-c3ccc(SCc4ccccn4)nc3)[nH]c2cc1C,inactive,,inactive,,,"4.1% [at 17.1 µM, percent relative to cAMP agonist control]",1.95% [at 30.8 µM],19.2% [at 30.8 µM],
O=c1[nH]n2c(=O)c3c([nH]c2c1N=Nc1cccc(Cl)c1)CCCC3,inactive,,inactive,,,"-16.2% [at 17.1 µM, percent relative to cAMP agonist control]",-25.4% [at 30.8 µM],-2.93% [at 30.8 µM],
CC1CCCCN1S(=O)(=O)c1ccc(C(=O)Nc2nnc(-c3ccccc3Cl)o2)cc1 (stereo not given),inactive,,inactive,,,"0% [at 17.1 µM, percent relative to cAMP agonist control]",-13.1% [at 30.8 µM],16.2% [at 30.8 µM],
COc1cccc(OCc2cc(/C=N/Nc3ccc(C(=O)O)cc3)ccc2OC)c1,inactive,,inactive,,,"6.81% [at 17.1 µM, percent relative to cAMP agonist control]",-4.72% [at 30.8 µM],21.5% [at 30.8 µM],
COCCNc1nc(Oc2ccccc2)c2sccc2n1,inactive,inactive,inactive,inactive,inactive,,,,
Oc1cccc(-c2nc3ncccn3c2Nc2cccc(C(F)(F)F)c2)c1,inactive,inactive,inactive,inactive,inactive,,,,
COc1cc(OC)cc(-c2cc3ccc(OC)cc3cn2)c1,inactive,inactive,30.1 µM (active),inactive,inactive,,,,
CCCCC(CC)C(=O)Oc1ccc(O)c(C(C)(C)C)c1 (stereo not given),inactive,,inactive,,,"-3.79% [at 17.1 µM, percent relative to cAMP agonist control]",0.29% [at 30.8 µM],-16.7% [at 30.8 µM],
CC(=O)N1CCN(Cc2cc(=O)oc3ccc4ccccc4c23)CC1,inactive,,inactive,,,"4.37% [at 17.1 µM, percent relative to cAMP agonist control]",9.94% [at 30.8 µM],27.9% [at 30.8 µM],
CCCCCNC(=O)C(C#N)c1nc2ccccc2nc1N1CCCC1 (stereo not given),inactive,,inactive,,,"-33.7% [at 17.1 µM, percent relative to cAMP agonist control]",-27.7% [at 30.8 µM],-1.55% [at 30.8 µM],
Cc1ccc2nc(-c3ccco3)c(Cc3cccc(Cl)c3)n2c1,inactive,,inactive,,,"2.28% [at 17.1 µM, percent relative to cAMP agonist control]",-5.77% [at 30.8 µM],14.3% [at 30.8 µM],
Cc1cccc(CN2C(=O)c3ccccc3Sc3ccc(C(=O)N4CCCC4)cc32)c1,inactive,inactive,inactive,inactive,inactive,,,,
CCCCn1c(N)c(N(CCC(C)C)C(=O)c2ccc(COc3ccccc3)o2)c(=O)[nH]c1=O,inactive,,inactive,,,"1.71% [at 17.1 µM, percent relative to cAMP agonist control]",1.42% [at 30.8 µM],7.33% [at 30.8 µM],
O=C1/C(=C/c2cccc(F)c2)SC(=S)N1NS(=O)(=O)c1ccccc1,inactive,inactive,inactive,inactive,inactive,,,,
Cc1ccc(SCC(=O)OCC(=O)N(C)CC(=O)Nc2ccc(F)cc2)cc1C,inactive,,inactive,,,"5.96% [at 17.1 µM, percent relative to cAMP agonist control]",-28.7% [at 30.8 µM],26.8% [at 30.8 µM],
